Results published in PubChem BioAssay AID493248 (Broad Institute, 2011).
Screen size: about 2,300 compounds; about 1,400 (61%) were called active. About 7% were inconclusive and are not listed. How the calls were made is not given here. The set was probably picked from earlier hits. A selection follows. Potency and affinity values are given separately.

molecular target: FAD-linked sulfhydryl oxidase ALR (Homo sapiens) (UniProt P55789); assay: inhibitors of human ALR sulfhydryl oxidase, dose response, biochemical, H2O2 detection, luminescence, cherry-pick (AID 493248); conditions: purified ALR, DTT oxidation, H2O2 HRP-luminol luminescence; at 10 µM (top of the series)
Sequence (P55789 whole entry, looked up): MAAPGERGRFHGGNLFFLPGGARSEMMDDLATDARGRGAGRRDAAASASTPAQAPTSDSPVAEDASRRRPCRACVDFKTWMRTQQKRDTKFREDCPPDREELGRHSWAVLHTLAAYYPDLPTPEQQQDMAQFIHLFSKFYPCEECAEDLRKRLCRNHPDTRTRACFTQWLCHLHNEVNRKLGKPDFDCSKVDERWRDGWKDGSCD

| Structure (SMILES) | activity change, negative = inhibition [%] |
| --- | --- |
| CN(C)c1ccc(NC(=O)CC2NCCNC2=O)cc1 (stereo not drawn) | -99.5 |
| COc1ccc(NC(=O)CC2Nc3cccc4cccc(c34)NC2=O)cc1 (stereo not drawn) | -74.6 |
| CC(C)Cn1c(N)c(C=O)c(=O)n(C)c1=O | -3.74 |
| CN(Cc1ccco1)C(=O)C(Cc1ccccc1)NS(=O)(=O)c1ccc2c(c1)CCC(=O)N2 (stereo not drawn) | -12 |
| CSc1ccc(/C=C2\C(=N)N3N=C(CC(=O)N4CCCCC4)SC3=NC2=O)cc1 | -54.4 |
| N=C1/C(=C\c2ccc(Br)o2)C(=O)N=C2SC(CC(=O)N3CCCCC3)=NN12 | -18.4 |
| CCc1ccc(CCC(=O)Nc2ccc(Cl)cc2)o1 | -22.5 |
| CC(C)C(=O)NN(C(=O)C(C)C)c1nc2ccccc2s1 | -76 |
| Cn1c(-c2sccc2OCc2ccccc2)n[nH]c1=S | -40.7 |
| Cc1nc(-c2ccccc2)sc1-c1n[nH]c(=S)n1C | -47.5 |
| COc1cc(CNc2cc(C)ccc2C)cc(OC)c1OC | -55.5 |
| Cc1ccc2cc3cc(C(=O)NCCCN4CCCC4=O)oc3nc2c1 | -55.2 |
| Cc1nc(C)c(-c2csc(Nc3cccnc3)n2)s1 | -15.7 |
| Cc1nc(C)c(-c2csc(Nc3ccc(O)cc3C)n2)s1 | -3.91 |
| COc1cc(N)c(Cc2nccc3cc(OC)c(OC)cc23)cc1OC | 5.91 |
| COc1cc(Sc2ccc(C)cc2)c(OC)cc1N | -74.8 |
| CC(/C=N/n1c(-c2ccc(C)cc2)n[nH]c1=S)=C\c1ccco1 | -40.8 |
| Cc1cccc(/C=N/Nc2nncc3ccccc23)c1 | -4.32 |
| CN1C(=O)CC(NNC(=O)c2ccc(Cl)cc2)C1=O (stereo not drawn) | -47.1 |
| O=C(N/N=C1/CCSC1)c1cc(Br)ccc1O | -17.6 |
| COc1ccc(Nc2ccccc2N)cc1 | 221 |
| O=c1[nH]nc(CNc2ccc(O)cc2)c2ccccc12 | -103 |
| COc1ccc(NCCc2ccccn2)cc1 | 86.3 |
| S=c1[nH]cc(-c2ccccc2)n1-c1ccccc1Cl | -24.1 |
| Nc1ccccc1C(=O)NNc1c2ccccc2nc2ccccc12 | -69.6 |
| C/C(=N\NC(=O)c1ccccc1O)C1C(=O)c2ccccc2C1=O | -23.9 |

| Structure (SMILES) | activity change, negative = inhibition [%] |
| --- | --- |
| CC(=O)Nc1ccc(NCN2C(=O)C3C4CCC(C4)C3C2=O)cc1 (stereo not drawn) | -86.6 |
| CCc1cc2c3c(c1)C(C)CC(C)(C)N3C(=O)/C2=C1\SC(=O)NC1=O (stereo not drawn) | -7.31 |
| C/C(=N\Nc1ccccn1)c1cccs1 | -11.5 |
| COc1ccc2c(c1)N(C)/C(=C/c1cccc[n+]1C)S2 | -53.1 |
| CCC(=O)Nc1cccc(-c2cnc3ccccc3n2)c1 | 3.89 |
| CN1CCN(c2ccc(NC(=O)c3ccc(Cl)cc3)cn2)CC1 | -19.7 |
| COc1cc(OC)cc(C(=O)N2CCC(N3CCN(c4ccccc4)CC3)CC2)c1 | -61.4 |
| CC(=O)NN1C(=O)/C(=C\c2ccc(O)cc2)SC1=S | -79.9 |
| O=C(C1CC1)N1CCN=C1SCc1ccc(Cl)cc1 | -64.3 |
| O=C1c2ccccc2CSc2c(O)cccc21 | -28.4 |
| CC(=O)Nc1ccc(S(=O)(=O)NNc2ccc([N+](=O)[O-])cc2)cc1 | -103 |
| O=C(C1CC1)N1CCN=C1SCc1ccc(F)cc1 | -51.5 |
| CN(C)/C=N/c1sc2c(c1C#N)CCC2 | 25.9 |
| COC(=O)c1ccc(NC(=O)c2ccc(C)cc2)o1 | -4.94 |
| CN(C)c1ccc(/C=N/NC(=O)c2cccc(N3CCCC3=O)c2)cc1 | -16.6 |
| CC(=O)Nc1cccc(N2CCCC2=O)c1 | -18.2 |
| CCc1c(C)sc(NC(=O)c2cc(C)no2)c1C#N | -63.3 |
| COC(=O)c1ccc2[nH]c3c(c2c1)CC(C)CC3 (stereo not drawn) | -6.7 |
| Cc1nc2ccc(S(=O)(=O)N(C)CC(=O)NCc3ccc(N(C)C)cc3)cc2s1 | -41.2 |
| CCN1C(=O)c2ccc(C(=O)Nc3ccc(O)cc3C)cc2C1=O | -50.1 |
| CCn1c(-c2ccc(N)cc2)nc2ccccc21 | -17.3 |
| CCN(Cc1nc2ccccc2n1C)c1ccccc1 | -11.5 |
| CCn1c(CN(C)c2ccccc2)nc2ccccc21 | -7.07 |
| CN(Cc1nc2ccccc2n1C)c1ccccc1 | -32.4 |
| O=C(Nc1ccc(O)cc1)c1cc2n(n1)C(C(F)(F)F)CC(c1ccco1)N2 (stereo not drawn) | -82.6 |
| c1ccc2c(-c3csc(-c4ccncc4)n3)c[nH]c2c1 | -10.2 |

| Structure (SMILES) | activity change, negative = inhibition [%] |
| --- | --- |
| COc1cc(C=NNC(=O)c2ccc(NS(=O)(=O)c3cccs3)cc2)cc(Br)c1O | 165 |
| CCCCCCC(=O)N/N=C/c1ccco1 | -28.6 |
| COc1nc(-c2ccccc2Cl)ccc1C#N | -32.6 |
| Cc1ccc2cn[nH]c2c1N | -36.2 |
| O=S(=O)(Nc1ccccc1O)c1ccc(Cl)nc1 | -36.8 |
| COc1ccc(N2C(=O)CC(NNc3ncc(Cl)cc3Cl)C2=O)cc1 (stereo not drawn) | -50.3 |
| CC1=NN(C(=O)c2ccc(Br)cc2)C(O)(c2ccccc2)C1 (stereo not drawn) | 286 |
| Cc1noc(C)c1S(=O)(=O)N(CC(=O)NCc1ccc2c(c1)OCO2)c1ccc(C(C)C)cc1 | 1.03 |
| O=C(NCc1ccc2c(c1)OCO2)C1CC(=O)N(c2ccc(O)cc2)C1 (stereo not drawn) | -108 |
| O=c1[nH]n(-c2ccc(Cl)cc2)c2ncccc12 | 291 |
| O=C(CCCC(=O)c1ccccc1)Nc1ccc(O)cc1 | 182 |
| S=c1[nH]nc(Cc2noc3ccccc23)n1-c1ccc(Cl)cc1 | -49.3 |
| COc1ccc(OC)c(/C(C)=N/Nc2ccc(C(=O)O)cc2)c1 | -31.7 |
| COc1ccc(CNc2nc3ccccc3n2CCN2CCCCC2)cc1 | 35.3 |
| Brc1c(CSc2nnc(-c3ccco3)o2)nc2ccccn12 | -95.5 |
| O=C(O)c1ccc(N(c2ccccc2)c2ccccc2)cc1 | -77.1 |
| CCN(c1ccc(C)c(C)c1)S(=O)(=O)c1ccc2c(c1)CCN2C(=O)CCC(=O)O | -9.61 |
| CCc1c(C)[nH]n(-c2ccc(Oc3ccccc3)c(S(=O)(=O)O)c2)c1=O | -7.16 |
| Cc1cc(-c2n[nH]c(=S)o2)c(C)n1-c1ccccc1 | 19.3 |
| COc1ccc(-c2csc(N(CCCN(C)C)C(=O)c3ccc(F)cc3)n2)cc1 | -32.9 |
| CS(=O)(=O)N1CCN=C1SCc1cccc(F)c1 | -0.153 |
| CCCS(=O)(=O)N1CCN=C1SCc1ccc(F)cc1 | -0.819 |
| S=c1[nH]nc(-c2c[nH]c3ccccc23)o1 | -89 |
| CCn1c(-c2cc(OC)c(OC)c(OC)c2)n[nH]c1=S | -1.45 |
| CCCCCCCCN1[C@@H](CC(=O)O)c2ccc(C(F)(F)F)cc2S1(=O)=O | -22.2 |
| COc1cccc2c3c(c(=O)[nH]c12)CCC(C)(C)O3 | -20.3 |
